Compound activity deposited in PubChem BioAssay by National Center for Advancing Translational Sciences (NCATS).
This is a sample that favours compounds with a hit; in the whole collection about 0.5% have one here.
TSHR antagonist – Antagonists of the Thyroid Stimulating Hormone Receptor: HTS campaign; Thyrotropin receptor (Homo sapiens), P16473; TSHR-expressing cells, TSH-stimulated cAMP HTRF, 2 h; active compounds read low; activity change, negative = inhibition, % at 11.5 µM; hit rate 0.2% among 330,000;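 active means activity change below a set negative limit, meaning inhibition stronger than a set level, cut at about -70% in these data; inconclusive means activity change between two set negative limits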; further: on the % scale 0 is the no-effect control and ±100 the full control effect
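Freshly harvested TSHR cells receive pin-tooled compound, then EC80 TSH at 4nM final. After 2 hours at 37 deg C, antibody in lysis buffer and cAMP-d2 are added; 30 minutes at ambient temperature precede the HTRF read.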
PTHR1 ag – qHTS for PTHR1 Agonists: Primary Screen; HEK293 GP2 PTHR1 cells, GloSensor cAMP luminescence, 1 h; Potency, µM (series often up to 115 µM), inactives show at the highest dose activation, most hits filed as activators; AID 743266, 2014; Parathyroid hormone/parathyroid hormone-related peptide receptor (Homo sapiens), Q03431; hit rate 0.075% among 410,000; further: potency means the concentration at half of the fitted maximal effect; nearly all actives have a fitted effect of over 55% in size
Target sequence (Q03431 whole entry, looked up): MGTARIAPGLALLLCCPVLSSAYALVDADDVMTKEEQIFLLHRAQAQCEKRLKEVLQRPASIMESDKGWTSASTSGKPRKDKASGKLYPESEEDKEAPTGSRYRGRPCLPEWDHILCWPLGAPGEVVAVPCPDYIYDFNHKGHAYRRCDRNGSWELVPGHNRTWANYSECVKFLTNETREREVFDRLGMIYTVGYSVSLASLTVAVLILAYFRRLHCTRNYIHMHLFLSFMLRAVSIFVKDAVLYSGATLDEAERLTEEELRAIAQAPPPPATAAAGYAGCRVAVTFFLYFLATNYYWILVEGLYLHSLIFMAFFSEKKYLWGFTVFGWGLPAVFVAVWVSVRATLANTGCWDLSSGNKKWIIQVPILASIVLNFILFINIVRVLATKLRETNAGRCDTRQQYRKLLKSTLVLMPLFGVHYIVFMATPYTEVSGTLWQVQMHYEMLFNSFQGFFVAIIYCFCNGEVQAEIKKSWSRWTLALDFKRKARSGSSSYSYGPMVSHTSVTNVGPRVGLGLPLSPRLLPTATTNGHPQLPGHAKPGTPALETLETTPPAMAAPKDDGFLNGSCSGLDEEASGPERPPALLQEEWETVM
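HEK-293-derived GP2 cells expressing PTHR1 and a GloSensor cAMP reporter, 3,000/well, plated overnight, given luciferin plus IBMX (each 0.5 mM as added) for 1 h at 37 °C, then compound for 1 h at 37 °C. Luminescence was read after 15 min at room temperature.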
EPAC1 antagonist – qHTS for Antagonist of cAMP-regulated guanine nucleotide exchange factor 3 (EPAC1): primary screen. EPAC1 GEF assay, Rap1b-BODIPY-GDP exchange fluorescence. Potency, µM (doses to about 115 µM), inactives show at the highest dose activity change, negative = inhibition, usual class: inhibitors. hit rate 0.14% among 360,000. AID 720709, 2013;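 further: potency means the concentration at half of the fitted maximal effect; plate controls were vehicle for no effect and positive control for full effect; nearly all actives have a fitted effect of over 50% in size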
EPAC2 ag – qHTS for Agonist of cAMP-regulated guanine nucleotide exchange factor 4 (EPAC2): primary screen; Potency, µM (titrated, usually from 154 µM), for the others: at the top dose activation, hits mostly activators; AID 720711, 2013; Rap guanine nucleotide exchange factor 4 (Homo sapiens), Q8WZA2; hit rate 0.079% among 360,000; EPAC2 activation, biochemical qHTS; response scale: 100% = 6.5 mM cAMP response; further: potency means the concentration at half of the fitted maximal effect; nearly all actives have a fitted effect of over 50% in size
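qHTS, titration series. 100 nM EPAC2 / 250 nM Rap1B-BODIPY-GDP / 50 uM GDP; RT; ex 480/em 540 nm, 5-min reads to 30 min. Norm. to 6.5 mM cAMP = activation.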
EPAC1 agonist – qHTS for Agonist of cAMP-regulated guanine nucleotide exchange factor 3 (EPAC1): primary screen | Rap guanine nucleotide exchange factor 3 (Homo sapiens), O95398 | AID 720707, 2013 | Potency, µM (doses to about 154 µM), for inactives: at the highest dose activation, most hits filed as activators | hit rate 0.073% among 360,000 | EPAC1 agonist qHTS, biochemical assay; response scale: 100% = response to 6.5 mM cAMP; further: potency means the concentration at half of the fitted maximal effect; nearly all actives have a fitted effect of over 60% in size
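Multi-concentration qHTS readout: loss of Rap1B-bound BODIPY-GDP fluorescence driven by 100 nM EPAC1 with excess GDP (50 uM), monitored kinetically at room temperature; agonist response expressed relative to 6.5 mM cAMP.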
EPAC2 antag – qHTS for Antagonist of cAMP-regulated guanine nucleotide exchange factor 2 (EPAC2): primary screen. hit rate 0.18% among 360,000. Rap guanine nucleotide exchange factor 4 (Homo sapiens), Q8WZA2. Potency, µM (top dose mostly 114 µM), for inactives: at the highest dose activity, negative = inhibition, hits mostly inhibitors. EPAC2 GEF exchange of Rap1B-BODIPY-GDP, fluorescence; further: potency means the concentration at half of the fitted maximal effect; on the % scale 0 is the no-effect control and ±100 the full control effect; nearly all actives have a fitted effect of over 45% in size
* = called active by the depositor; i = inactive; ? = inconclusive; · = not tested or not shown; [ ] = another dose, or the depositor's remark. Unless noted, the call rests on the fitted dose curve; in most records, active means well fitted curve in the direction sought with a large enough effect; inconclusive means small, poorly fitted or top-dose-only effect, or another doubt; inactive means no such curve, though single readings can be large; an effect the other way counts as inactive or inconclusive.

SMILES	TSHR antagonist	PTHR1 ag	EPAC1 antagonist	EPAC2 ag	EPAC1 agonist	EPAC2 antag
Cn1c(SCC(=O)NNC(=O)c2ccccc2)nnc1C(F)(F)F	-6	-9%	-5%	0%	-9%	4%
CCc1ccc(OCC(=O)c2c(O)c3ccccc3oc2=O)cc1	10	?	-30%	-1%	5%	-2%
CCOc1ccc(C2=C(C(=O)CC)Sc3nncn3N2C(=O)CC)cc1	·	-5%	·	·	·	·
COc1ccc(-n2c(SCC(=O)Nc3nccs3)nc3sc4c(c3c2=O)CCN(C)C4)cc1	-3	i	20%	12%	4%	13%
CCCn1c(SCCC(=O)O)nc2ccccc21	3	-40%	2%	10%	-3%	16%
COC(=O)c1cc(-c2c[nH]c3ccccc23)n[nH]1	-86*	-1%	-14%	8%	-5%	?
CCCOc1ccc(Cc2nn3c(=O)/c(=C/c4ccco4)sc3nc2=O)cc1	-9	-23%	-4%	-9%	7%	7%
O=C(O)C1Nc2c(O)cc(Cl)c([N+](=O)[O-])c2C2C=CCC12 (stereo not drawn)	-6	-21%	13µM*	15%	15%	-17%
Cc1nc(-c2ccccc2)sc1-c1ccc(SCC(=O)Nc2ccc(F)cc2F)nn1	·	-15%	·	·	·	·
O=C(NCCN1CCOCC1)c1ccc2c(c1)N(Cc1cccc(F)c1)C(=O)c1ccccc1S2	-14	i	-3%	-5%	5%	-10%
CC(=O)c1cccc(N(C(=O)CNC(=O)c2ccco2)C(C(=O)NC2CCCC2)c2ccncc2)c1 (stereo not drawn)	1	9%	3%	9%	-4%	25%
O=C(COc1ccccc1Cl)Nc1cccc(S(=O)(=O)NC2=NCCCCC2)c1	-3	-24%	-13%	3%	126µM*	-4%
CCOC(=O)c1ccc(N2C(=O)C3C(/C=C/c4ccccc4)OC4(C(=O)c5ccccc5C4=O)C3C2=O)cc1 (stereo not drawn)	-9	-8%	100µM*	14%	3%	-2%
CN(Cc1ccccc1)C(=O)CN1CCN(S(=O)(=O)c2ccc(Cl)c(Cl)c2)CC1	-1	-54%	-2%	11%	11%	-28%
CN(C)/C=C1\C=C2C(=O)c3ccccc3N2C1=O	-8	-23%	-37%	35µM*	?	418%
COc1ccccc1NC(=O)CN1CCCCCC1	0	-2%	-5%	6%	7%	1%
CCOC(=O)C(C)Sc1ncnc2c1nnn2-c1ccc(F)cc1 (stereo not drawn)	-18	-31%[57.5 µM]	-15%	-2%	-6%	20µM*
Cc1ccc(S(=O)(=O)Nc2ccc3cc([N+](=O)[O-])ccc3c2[N+](=O)[O-])cc1	·	-23%	79µM*	-5%	-2%	50µM*
COC(=O)C1CCN(CC(=O)Nc2ccccc2Sc2ccccc2)CC1	2	-22%	-5%	19%	13%	?
CN(Cc1ccccc1)S(=O)(=O)c1ccc(OCC(=O)NCc2ccccn2)cc1	-104*	-19%	-3%	-6%	-3%	0%
COc1cc2c(cc1OC)C(=O)C(c1ccc3c(c1)OCO3)CC2 (stereo not drawn)	·	-73%	15%	-5%	1%	-12%
Cc1ccc(NC(=O)CN2C(=O)S/C(=C/c3ccc(O)c([N+](=O)[O-])c3)C2=O)cc1C	-16	-11%	45µM*	-12%	1%	?
COc1ccc(CNC(=O)c2cc(-c3cccs3)nc3ccccc23)c(OC)c1	·	-26%	·	·	·	·
Cn1c(N)c(C(=O)CSc2nnc(-c3c[nH]c4ccccc34)n2C2CC2)c(=O)[nH]c1=O	-2	i	?	63µM*	10%	50µM*
N#Cc1c(NC(=O)C2CC=CCC2C(=O)O)sc2c1CCCCCC2 (stereo not drawn)	1	-15%	79µM*	2%	11%	-26%
SMILES	TSHR antagonist	PTHR1 ag	EPAC1 antagonist	EPAC2 ag	EPAC1 agonist	EPAC2 antag
Cc1cc(-c2ccc(N=Nc3c(S(=O)(=O)O)cc4cc(S(=O)(=O)O)cc(N)c4c3O)c(C)c2)ccc1N=Nc1c(S(=O)(=O)O)cc2cc(S(=O)(=O)O)cc(N)c2c1O	-155*	·	·	·	·	·
CCOC(=O)c1nc2sc3c(c2c(=O)[nH]1)CCCC3	-8	i	7%	-3%	-2%	4%
N#Cc1c(-c2ccccc2)nc(SCC(=O)N(c2ccccc2)c2ccccc2)[nH]c1=O	-11	-2%	-6%	-3%	-10%	2%
Cc1cc(OC(C)C(=O)NCCCn2ccnc2)c2c(C)cc(=O)oc2c1 (stereo not drawn)	6	-19%	9%	4%	3%	-3%
O=C(Nc1ccc2nc(-c3ccccc3)[nH]c2c1)c1cccs1	3	i	-8%	22%	-1%	-3%
CCN(CC)CCN1C(=O)c2cccc3cc(N)cc(c23)C1=O	-76*	-49%	?	21%	5%	13%
Cc1csc(NC(=O)CSc2sc3c(O)cc(=O)[nH]c3c2C#N)n1	-1	i	50µM*	0%	4%	-1%
CC(C)Oc1ccc(C(=O)NCCNC(=O)c2ccco2)cc1	-94*	i	8%	0%	1%	3%
CC(=O)Oc1c(I)cc(I)cc1C(=O)Nc1ccc(Cl)cc1	-106*	-90%	-13%	17%	11%	-5%
Cn1cnnc1Sc1ccc(/C=C(\CCC(=O)O)c2nc3ccccc3s2)cc1[N+](=O)[O-]	2	-30%	9%	6%	-8%	2%
CCCCN(C)CC(O)Cn1cc(/C=C/C(=O)c2ccc(OC)c(OC)c2)c2ccccc21 (stereo not drawn)	·	-21%	·	·	·	·
COc1ccc(OC)c(CN2C(=O)c3ccccc3C2c2nnnn2Cc2ccccc2)c1 (stereo not drawn)	·	-2%	-8%	5%	4%	-26%
CCCCCn1nc(-c2ccccc2)c2nc3ccccc3nc21	-1	i	15%	100µM*	2%	236%
Cc1cc(NS(=O)(=O)c2ccc(Nc3nc(-c4sc(N)nc4C)cs3)cc2)no1	-2	-1%[57.5 µM]	?	-4%	5%	32µM*
COc1cnc(-c2ccccn2)nc1Oc1c(C)cccc1C	-1	i	-3%	-5%	-11%	14µM*
CCCC(O)c1nc2ccccc2n1CCCOc1ccc(Cl)cc1 (stereo not drawn)	·	i	·	·	·	·
